# PLCb3 inh – human PLC-beta3 inhibitors, primary screen, biochemical, fluorescence. inhibition, % at 12.2 µM. Purified PLC-beta3, fluorogenic substrate. 1-phosphatidylinositol 4,5-bisphosphate phosphodiesterase beta-3 (Homo sapiens), Q01970. hit rate 0.18% among 370,000; in the data active = inhibition above about 11%;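 note: 0% = median of compound wells on plate and 100% = full blocker control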
# PLC-gamma1 inh – PLC-gamma1 enzyme inhibitors, primary screen, biochemical, fluorescence, purified enzyme; inhibition, % at 12.2 µM; AID 720700, 2013; hit rate 0.84% among 370,000; 1-phosphatidylinositol 4,5-bisphosphate phosphodiesterase gamma-1 (Homo sapiens), P19174; fluorogenic substrate; in the data active = inhibition above about 9.5%
# Target sequence (P19174 whole entry, looked up): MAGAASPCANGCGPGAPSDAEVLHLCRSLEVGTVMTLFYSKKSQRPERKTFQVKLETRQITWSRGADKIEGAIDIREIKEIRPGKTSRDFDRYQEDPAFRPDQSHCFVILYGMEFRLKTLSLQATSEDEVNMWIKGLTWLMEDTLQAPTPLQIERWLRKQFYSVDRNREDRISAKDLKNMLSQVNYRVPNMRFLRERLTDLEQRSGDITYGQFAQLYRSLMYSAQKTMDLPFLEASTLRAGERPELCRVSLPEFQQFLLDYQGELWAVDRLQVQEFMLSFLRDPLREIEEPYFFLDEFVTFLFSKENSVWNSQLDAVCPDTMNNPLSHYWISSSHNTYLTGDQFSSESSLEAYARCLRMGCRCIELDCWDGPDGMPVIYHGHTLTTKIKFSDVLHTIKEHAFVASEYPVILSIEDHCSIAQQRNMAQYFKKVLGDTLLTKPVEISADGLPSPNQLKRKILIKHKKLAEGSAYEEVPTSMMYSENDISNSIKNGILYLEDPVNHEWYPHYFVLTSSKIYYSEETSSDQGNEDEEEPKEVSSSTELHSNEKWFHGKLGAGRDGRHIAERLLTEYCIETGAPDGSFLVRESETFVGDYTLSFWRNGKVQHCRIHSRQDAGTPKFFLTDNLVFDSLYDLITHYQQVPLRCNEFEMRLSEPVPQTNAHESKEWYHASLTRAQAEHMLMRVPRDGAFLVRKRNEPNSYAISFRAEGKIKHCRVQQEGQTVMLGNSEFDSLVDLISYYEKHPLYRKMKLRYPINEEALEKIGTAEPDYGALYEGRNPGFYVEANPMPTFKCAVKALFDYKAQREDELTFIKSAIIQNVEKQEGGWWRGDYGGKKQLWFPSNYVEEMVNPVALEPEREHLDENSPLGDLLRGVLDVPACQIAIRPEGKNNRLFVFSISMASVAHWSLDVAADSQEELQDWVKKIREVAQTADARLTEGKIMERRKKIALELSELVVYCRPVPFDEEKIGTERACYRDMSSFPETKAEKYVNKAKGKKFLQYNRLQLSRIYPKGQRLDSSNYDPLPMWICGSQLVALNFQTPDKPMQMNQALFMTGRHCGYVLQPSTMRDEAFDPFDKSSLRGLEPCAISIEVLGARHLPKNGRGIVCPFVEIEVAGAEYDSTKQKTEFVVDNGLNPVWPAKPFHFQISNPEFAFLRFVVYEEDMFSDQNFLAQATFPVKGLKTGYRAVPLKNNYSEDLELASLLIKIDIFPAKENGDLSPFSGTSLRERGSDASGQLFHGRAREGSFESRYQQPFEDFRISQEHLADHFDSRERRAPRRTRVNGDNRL
# proKLK7 act – proKLK7 zymogen activators, primary screen, biochemical, fluorescence intensity. Kallikrein-7 (Homo sapiens), P49862. purified proKLK7, EDANS-DABCYL substrate fluorescence; 100% is mature enzyme control, 0% vehicle. activation, % at 7 µM. hit rate 0.9% among 370,000;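 active = activation above the mean of all tested compounds plus 3 SD, computed per campaign excluding outliers beyond control limits, cut at about 13% in these data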
# ADAM17 inh – ADAM17 inhibitors, primary screen, biochemical, QFRET; Disintegrin and metalloproteinase domain-containing protein 17 (Homo sapiens), P78536; recombinant ADAM17, EDANS/DABCYL FRET peptide cleavage; inhibition, % at 6.95 µM; hit rate 0.83% among 370,000;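 active = inhibition above the mean of compounds lying between control limits plus 3 SD, set per campaign, cut at about 8.5% in these data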;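 note: 0% = DMSO-only wells as the low control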
# ADAM10 inh – human ADAM10 inhibitors, primary screen, biochemical, QFRET, HTS | inhibition, % at 7 µM | hit rate 0.62% among 370,000 | recombinant ADAM10, EDANS/DABCYL FRET peptide cleavage, 3 h | Disintegrin and metalloproteinase domain-containing protein 10 (Homo sapiens), O14672;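 active = inhibition above a per-campaign cutoff equal to the mean of compounds falling between control-based bounds plus 3 SD, cut at about 20% in these data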;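 note: 0% = DMSO wells while the 100% control is not disclosed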
# * marks the source's active call; other numbers are inactive results; i = inactive; . = no result given. The list is not random: actives were taken first. Their share in the collection is about 2.9%.
SMILES,PLCb3 inh,PLC-gamma1 inh,proKLK7 act,ADAM17 inh,ADAM10 inh
CCn1c(SCC(=O)Nc2nc(-c3ccc(C)cc3)cs2)nnc1-c1ccccc1O,3,8,0,15*,4
Cc1cccc2c1CCC1CN(Cc3ccccc3)S(=O)(=O)N21 (stereo not drawn),3,5,.,-2,1
CNC(=O)N(O)C1N(/N=C/c2ccc(N(C)C)cc2)C(=S)SC1(C)C (stereo not drawn),-17,-8,0,2,-3
C=CCn1c(SCc2c(C(=O)OC)sc(N)c2C(=O)OC)nnc1-c1ccc(Br)cc1,8,8,0,4,20*
CCN1CCN(C(=O)c2cnn3c(C(F)F)cc(-c4ccc(C)cc4)nc23)CC1,-382,-298,13*,-36,-129
C=CCn1c(C)nnc1SCC(=O)Nc1ccc2c(c1)OCCO2,0,-3,0,-6,-16
Cc1ccc(NC(=O)CCCc2nc3ccccc3c(=O)[nH]2)c(Cl)c1,0,1,0,2,-6
Cc1[nH]n(-c2ccccc2)c(=O)c1C(c1cccc([N+](=O)[O-])c1)c1c(C)[nH]n(-c2ccccc2)c1=O,7,13*,0,5,5
COc1ccc(S(=O)(=O)N2CCCCCC2)cc1NC(=O)CN1C(=O)CNC1=O,9,11*,1,7,-6
COCCNc1nc2cc(-c3ccccc3OC)sc2c(=O)n1C,-6,-3,0,-19,-64
COC(=O)C1CN(Cc2cn(Cc3ccccc3)nn2)CCS(=O)(=O)N1Cc1ccc(F)cc1 (stereo not drawn),-2,2,0,-4,-8
CCCCNC(=O)CSc1nc2ccsc2c(=O)n1C1CCN(C(=O)OCC)CC1,6,5,-1,0,20*
CC(Nc1nc(-c2ccc(Cl)cc2)cs1)c1nc2cc(Cl)c(N3CCCCC3)cc2n1CCOCCO (stereo not drawn),0,-4,0,7,22*
CC(C)N(C(=O)[C@H]1C[C@H](CC(=O)NCc2ccco2)C(=O)N2CCc3c([nH]c4cc(-c5ccco5)ccc34)[C@]12C)C(C)C,-430,-281,35*,-75,-223
CC[C@]12c3[nH]c4cc(-c5ccco5)ccc4c3CCN1C(=O)[C@@H](CC(=O)NC(C)(C)C)C[C@@H]2C(=O)N1CCN(C(=O)c2ccco2)CC1,i,-448,116*,-153,i
COc1ccc(S(=O)(=O)N2CCCCCC2)cc1NC(=O)Cc1cc(OC)c(OC)c(OC)c1,0,-2,0,-1,-1
CCOc1ccc(Br)cc1C1=CC(=O)C[C@H](c2ccc(OC)cc2)C1,-14,-9,0,-2,2
CCOC(=O)c1c(C)oc2c1c(CN1CCN(CCO)CC1)c(O)c1ccccc12,-17,-6,4,-1,-8
CCOC(=O)c1c[nH]c2ccc3ccccc3c2c1=O,0,-1,0,-1,0
CCn1c(C)nc2cc(C#N)ccc21,0,0,-1,0,1
COC(=O)C1=C(C)Nc2nnnn2C1c1cccnc1 (stereo not drawn),2,-1,0,-3,4
CSc1nsc(SC)c1-c1ccc(Cl)cc1,-10,6,0,-3,-22
Cc1ccc([N+](=O)[O-])cc1N(CC(=O)Nc1ccc(S(=O)(=O)Nc2cccc(C(F)(F)F)c2)cc1)S(C)(=O)=O,2,9.9*,0,25*,49*
C=CCn1c(SCC(=O)c2ccc(-c3ccccc3)cc2)nnc1-c1ccc(OC)cc1,-1,-2,-1,4,0
CCN1C(=O)c2cccc3c(S(=O)(=O)Nc4ccccn4)ccc1c23,-431,-342,19*,-11,-49
CCOC(=O)CCC(=O)c1c(C)oc2ccc(OC)cc12,-2,0,-1,9.9*,0

# Screening data (PubChem BioAssay)
